{
  "source": "PubChem BioAssay (NCATS)",
  "note": "Inconclusive results are not listed. Activity calls are given as the source filed them. The call rests on the fitted dose curve. Potency means the concentration at half of the fitted maximal effect.",
  "data": [
    {"test": "VSVG counterscreen qHTS to identify inhibitors of SARS-CoV-2 cell entry (AID 1645847); further: nearly all actives have a fitted effect of over 65% in size", "conditions": "VSV-G pseudotyped particle entry, luciferase; series mostly up to 57.2 µM", "how_it_was_run": "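Luminescence read after 48 h infection at 37 C with VSV-G-pseudotyped MLV particles, following 1 h compound exposure of Expi293F cells stably expressing human ACE2; scaled between bald particle and VSV-G particle wells.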", "values": [
      {"smiles": "COC(=O)Nc1ccc(-c2nc(N3CCOCC3)c3cnn(C4CCN(Cc5cccnc5)CC4)c3n2)cc1", "Potency": "9.61 µM (active)"},
      {"smiles": "COc1ccc(Nc2cc(-c3cnc(N)nc3)nc(N3CCOCC3)n2)cn1", "Potency": "1.08 µM (active)"},
      {"smiles": "Cc1ccc2nc(NCCN)c3ncc(C)n3c2c1", "Potency": "13.6 µM (active)"},
      {"smiles": "O=C1NC(=O)C(c2cnc3ccccn23)=C1c1cn2c3c(cccc13)CN(C(=O)N1CCOCC1)CC2", "Potency": "0.215 µM (active)"}
    ]}
  ]
}
